D3 antag – qHTS of D3 Dopamine Receptor Antagonist: qHTS | AID 652054, 2013 | D(3) dopamine receptor (Homo sapiens), P35462 | D3R cells, DiscoveRx beta-arrestin luminescence, antagonist mode; hits give low values | 2.5% of 360,000 active | max response, negative = inhibition, %; in the data active = max response below about -50%; note: % is set by controls: 0 for no effect and ±100 for the full control effect
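Cells expressing the human receptor were seeded at 1500 cells/well, incubated overnight at 37 degrees C in 5% CO2, then exposed to library compounds with dopamine controls for 90 minutes at 37 degrees C before luminescent detection.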
D3 ag – qHTS of D3 Dopamine Receptor Agonist: qHTS. D(3) dopamine receptor (Homo sapiens), P35462. D3R DiscoveRx beta-arrestin cells, luminescence, 90 min. max activation, %. 0.58% of 410,000 active. AID 652048, 2013; in the data active = max activation above about 30%; note: 0% is about no effect
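Agonist-mode cell screen: cells plated at 1500/well and incubated overnight at 37 °C, then exposed to library compounds for 90 min at 37 °C. Detection reagent was added for 30–60 min at room temperature, and luminescence was read.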
D1 ag – Allosteric Agonists of the Human D1 Dopamine Receptor: qHTS | D(1A) dopamine receptor (Homo sapiens), P21728 | HEK293 T-REx D1 cells, calcium flux, agonist mode | activation, % at 2 µM | 1% of 360,000 active | AID 504660, 2011; in the data active = activation above about 30%; note: 0% is about no effect
Target sequence (P21728 whole entry, looked up): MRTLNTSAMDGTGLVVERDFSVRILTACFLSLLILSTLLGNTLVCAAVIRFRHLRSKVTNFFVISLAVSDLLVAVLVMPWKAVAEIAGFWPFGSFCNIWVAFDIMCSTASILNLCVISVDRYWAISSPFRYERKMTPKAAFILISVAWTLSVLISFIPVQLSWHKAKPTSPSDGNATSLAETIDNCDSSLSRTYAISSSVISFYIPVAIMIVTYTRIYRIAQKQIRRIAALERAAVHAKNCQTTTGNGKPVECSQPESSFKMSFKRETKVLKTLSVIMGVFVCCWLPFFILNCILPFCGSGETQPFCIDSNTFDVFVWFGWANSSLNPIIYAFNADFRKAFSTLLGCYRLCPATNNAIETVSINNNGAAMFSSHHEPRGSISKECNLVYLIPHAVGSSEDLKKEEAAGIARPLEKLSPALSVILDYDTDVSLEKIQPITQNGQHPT
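Tetracycline-induced HEK293 TREx D1 cells, force-coupled to calcium signalling, were dye-loaded with a no-wash calcium kit. Compound was pin-added after a 10 s baseline. Fluorescence was read kinetically at 1 cycle/s for 180 s, with calcium rises flagged as agonism.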
D1 potentiator – Potentiators of Human D1 Dopamine Receptor: qHTS; D(1A) dopamine receptor (Homo sapiens), P21728; HEK293 TREx D1 cells, calcium flux, dopamine EC20 potentiation; potentiation, % at 10 µM; 0.036% of 360,000 active; in the data active = potentiation above about 30%; note: 0% is about no effect
D1 antag – Antagonist of Human D 1 Dopamine Receptor: qHTS. 3.2% of 360,000 active. activity change, negative = inhibition, % at 10 µM. D(1A) dopamine receptor (Homo sapiens), P21728. AID 504652, 2011. HEK293 TREx D1 cells, calcium flux, dopamine EC80; hits give low values; in the data active = activity change below about -30%; note: % is set by controls: 0 for no effect and ±100 for the full control effect
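Allosteric or orthosteric antagonism assessed as attenuation of the calcium response to EC80 dopamine, added 180 s after compound, in induced HEK293 Trex D1 cells loaded with no-wash calcium dye.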
Numbers without * were called inactive. Compounds with a hit are over-represented: about 6% of the library has one in this group of screens.

`O=[N+]([O-])c1cnc(Sc2ccncn2)c([N+](=O)[O-])c1` gave D3 antag 0 and D3 ag -10.
O=C(/C=C/c1ccccc1)NCCSCc1ccccc1Cl was read as D3 antag 5, D3 ag -4, D1 ag 14, D1 potentiator -4 and D1 antag -32*.
`C=CCn1c(CSc2ccccc2[N+](=O)[O-])n[nH]c1=S` gave D3 antag 9, D3 ag 6, D1 ag 7, D1 potentiator 4 and D1 antag 0.
Screening CCCNC(=O)c1ccc(N2CCC3(CC2)CC(c2cccc(Br)c2)=NO3)c([N+](=O)[O-])c1 returned D3 antag inconclusive, D3 ag 0, D1 ag 1, D1 potentiator -6 and D1 antag -44*.
`CCCCn1c(CNC(=O)C23CC4CC(CC(C4)C2)C3)nnc1SCC(=O)Nc1ccccc1` gave D3 ag 3, D1 ag 1, D1 potentiator 2 and D1 antag 11.
`CCCN(CCC)CC(O)Cn1cc(/C=C/C(=O)c2cccs2)c2ccccc21` (stereo unspecified) gave D3 antag -5, D3 ag -24, D1 ag 94*, D1 potentiator -6 and D1 antag -21.
`CCN(CC)S(=O)(=O)c1cccc(-c2n[nH]c(=S)n2/N=C/c2ccc(OC)cc2)c1` gave D3 antag 1, D3 ag -5, D1 ag 0, D1 potentiator 0 and D1 antag -2.
Screening O=C(CCc1ccccc1)N/N=C/c1cc(Br)ccc1O returned D3 antag 4, D3 ag 1, D1 ag 29, D1 potentiator -3 and D1 antag -43*.
For CCc1ccc(NC(=S)NC2CCN(Cc3ccccc3)CC2)cc1 the results were D3 antag -29, D3 ag -7, D1 ag 34*, D1 potentiator -13 and D1 antag -81*.
`Cc1cc(C)cc(OCC(=O)NNC(=O)c2ccccn2)c1` gave D3 antag -18, D3 ag -5, D1 ag 2, D1 potentiator -1 and D1 antag -38*.
CCCc1cc(=O)oc2cc(OC(C)C(=O)NCC3CCC(C(=O)O)CC3)c(Cl)cc12 (stereo unspecified) was read as D3 antag -22, D3 ag -13, D1 ag 3, D1 potentiator -1 and D1 antag 7.
Cc1ccc(Cn2nnc(C(=O)Nc3cc(C)ccc3C)c2N)cc1 was read as D3 antag -8, D3 ag -1, D1 ag 40*, D1 potentiator 5 and D1 antag 4.
Screening CCOc1ccc(N2CC(NC(=O)c3ccc(S(=O)(=O)N4CCOCC4)cc3)CC2=O)cc1 (stereo unspecified) returned D3 ag 13, D1 ag -3 and D1 potentiator -3.
`Nc1ccc2cc3[nH]c4cc(N)ccc4c3nc2c1` gave D3 antag -25 and D3 ag -11.
`Cc1cccc(NS(=O)(=O)c2ccc3[nH]c4c(c3c2)CCCCCC4)c1` gave D3 ag -10, D1 ag 1, D1 potentiator -6 and D1 antag -87*.
Screening O=S(=O)(O)CCCS(=O)(=O)O returned D3 ag 4.
`CCOC(=O)c1c(NC(C)=O)c2c3c(sc2n1Cc1cc(C)ccc1C)CCCC3` gave D3 ag 5, D1 ag -1, D1 potentiator 0 and D1 antag -20.
For Cc1nc2ccc([N+](=O)[O-])cc2c(=O)n1Cc1ccccc1Br the results were D3 antag 2, D3 ag 8, D1 ag 5, D1 potentiator -9 and D1 antag -43*.
For O=C(CSc1nnc2ccc(-c3ccc(F)cc3)nn12)N1CCCC1 the results were D3 antag 16, D3 ag 6, D1 ag 2, D1 potentiator -4 and D1 antag -32*.
For CCCCCCCCCCC[N+](C)(C)CC/C=C1/c2ccccc2Sc2ccc(Cl)cc21 the results were D3 antag -124*, D3 ag -3, D1 ag 48*, D1 potentiator -9 and D1 antag -8.
Screening COc1ccc(C2CC(=O)NC(NC(=O)c3ccc(Br)cc3)=N2)c(OC)c1OC (stereo unspecified) returned D3 ag 5, D1 ag -1, D1 potentiator 1 and D1 antag 11.
Cc1cn([C@H]2C[C@H](O)[C@@H](CNC(=O)[C@@H]3CCCN3Cc3ccccc3)O2)c(=O)[nH]c1=O was read as D3 antag 1 and D3 ag 1.
CCc1nc2ccccc2c(C(=O)OCC(=O)Nc2cccc(S(=O)(=O)N3CCOCC3)c2)c1C was read as D3 antag 105, D3 ag 33*, D1 ag 3, D1 potentiator -2 and D1 antag 3.
Screening CCC(C)NC(=O)CCNS(=O)(=O)c1ccc(Br)cc1 (stereo unspecified) returned D3 antag 14, D3 ag 3, D1 ag 2, D1 potentiator 2 and D1 antag -93*.
O=C(NCCc1ccccc1)c1cc2sccc2n1Cc1ccc(F)cc1 was read as D3 ag -17, D1 ag 8, D1 potentiator -3 and D1 antag -31*.
`Cc1ccccc1NC(=S)NC1CCN(Cc2ccccc2)CC1` gave D3 antag -50*, D3 ag -29, D1 ag 3, D1 potentiator -4 and D1 antag -19.
For Cc1ccccc1S(=O)(=O)NC(=O)C1(C)CCN1C(=O)Cc1cc(F)ccc1F (stereo unspecified) the results were D3 antag -5 and D3 ag 1.
COc1cccc(C#Cc2c(C=O)n(C)c3ccccc23)c1 was read as D3 antag 69, D3 ag 56*, D1 ag 12 and D1 potentiator -1.
For CN(CC(=O)Nc1ccccc1Cl)CC(=O)N(C)c1c(N)n(Cc2ccccc2)c(=O)[nH]c1=O the results were D3 antag -16 and D3 ag -8.
Screening O=C(NCc1ccc(F)cc1)c1[nH]c(C(F)(F)F)nc1-c1ccccc1 returned D3 antag -7 and D3 ag 8.
For O=C1N[C@H](Cc2ccccc2)CO1 the results were D3 antag inconclusive, D3 ag -15, D1 ag 2, D1 potentiator -7 and D1 antag -26.
For COc1ccc2c(c1)CC(C(=O)N1CCC(C(N)=O)CC1)CO2 (stereo unspecified) the results were D3 ag 1, D1 ag 2, D1 potentiator 0 and D1 antag 7.

Screens as filed in PubChem BioAssay.
